In the library only some 27% were active in any assay of this set; here they are far more common.
CYP2C9 act: human CYP2C9 activators, primary screen, biochemical, luminescence | AID 1024, 2008 | recombinant CYP2C9, luciferin-H conversion; stronger effect = higher value; factor 1 = untreated enzyme, 0 = blocked | activation factor at 5 µM | 96,000 compounds, 1.4% hits;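 active = activation factor of 2 or more for CYP2C9 at a 5 µM dose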
Cav3 T inh: Cav3.2 calcium influx blockers – cell-based, Fluo-4 calcium fluorescence, FDSS, MLSMR library, primary screen; B-score at 10 µM; AID 449739, 2010; Voltage-dependent T-type calcium channel subunit alpha-1H (Homo sapiens), O95180; 100,000 compounds, 4% hits; Cav3.2-expressing cells; stronger effect = lower value;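 active = single-dose well whose peak fluorescence ratio is a statistical outlier from its plate by either plate-standardised score or position-corrected B-score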
CYP2C9 inhib: blockers of cytochrome P450 2C9 activity – biochemical, luminescence, ADME assay, primary screen; P11712; CYP2C9 Supersomes, luciferin-H conversion; inhibition, % at 5 µM; 96,000 compounds, 20% hits;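 active = blocking of liver enzyme CYP2C9 beyond about 50% at 5 µM, limit read from the data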
CYP2C19 inh: blockers of cytochrome P450 2C19 activity – biochemical, luminescence, ADME assay, primary screen. inhibition, % at 5 µM. P33261. 96,000 compounds, 21% hits. AID 778, 2007. CYP2C19 Supersomes, luciferin-H EGE luminescence, 30 min;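 active = CYP2C19 inhibition above a set limit at 5 µM in the primary screen, cut at about 50% in these data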
Target sequence (P33261 whole entry, looked up): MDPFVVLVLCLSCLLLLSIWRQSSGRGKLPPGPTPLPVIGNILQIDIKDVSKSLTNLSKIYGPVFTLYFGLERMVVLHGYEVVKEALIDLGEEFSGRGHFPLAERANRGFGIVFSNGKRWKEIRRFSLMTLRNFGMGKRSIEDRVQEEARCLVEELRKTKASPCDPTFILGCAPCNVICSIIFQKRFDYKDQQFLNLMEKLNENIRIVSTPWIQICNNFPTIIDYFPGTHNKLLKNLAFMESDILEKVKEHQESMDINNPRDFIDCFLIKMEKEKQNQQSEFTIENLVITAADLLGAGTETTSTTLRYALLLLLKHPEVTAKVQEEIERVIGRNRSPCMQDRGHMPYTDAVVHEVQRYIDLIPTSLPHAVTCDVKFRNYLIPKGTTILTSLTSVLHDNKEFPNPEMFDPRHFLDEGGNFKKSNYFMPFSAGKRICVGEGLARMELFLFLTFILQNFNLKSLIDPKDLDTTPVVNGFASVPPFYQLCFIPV
CYP2C19 act: human CYP2C19 activators, primary screen, biochemical, luminescence; Cytochrome P450 2C19 (Homo sapiens), P33261; recombinant CYP2C19, luciferin-H EGE luminescence; stronger effect = higher value; 0 = fully inhibited enzyme, 1 = untreated enzyme; activation factor at 5 µM; 96,000 tested, under 10 active; AID 1025, 2008;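 active = activation factor of at least 2 at 5 µM in the primary screen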
Of the large screens only hits and unclear results are named; the others gave an inactive call.

CCCC(=O)C1=C(O)C(C(=O)OC)C(C)(C)CC1=Nc1ccc(N)cc1 (stereo unspecified)	CYP2C19 inh 52
COc1ccc(CN(CC(=O)NCC2CCCO2)C(=O)CNS(=O)(=O)c2ccc(C)cc2)cc1 (stereo unspecified)	none (no result: CYP2C9 act, CYP2C9 inhib, CYP2C19 inh, CYP2C19 act)
N#C/C(=C(/O)CSc1nnc(Cc2cccs2)n1C1CCCCC1)c1nc2ccccc2[nH]1	CYP2C19 inh 61.1
CCc1ccc2[nH]c3nc(SCc4nnc(-c5ccc(C)cc5)o4)nnc3c2c1	none (no result: CYP2C9 act, CYP2C9 inhib, CYP2C19 inh, CYP2C19 act)
COC(=O)C1C(=O)c2c([nH]c(C(=O)OCCOC(C)C)c2C)CC1C (stereo unspecified)	CYP2C9 inhib 59
O=C(COC(=O)c1cc(-c2cccs2)nc2ccccc12)NCc1ccco1	CYP2C9 inhib 90, CYP2C19 inh 54
COc1ccnc(Oc2ccc(F)cc2)c1C(=O)N/C=N/OCc1ccc(Cl)cc1Cl	none
COc1ccccc1-c1cc(-c2ccccc2)nc(SC(C(N)=O)c2ccccc2)c1C#N (stereo unspecified)	none
O=C(NCCCCNC(=O)c1ccco1)c1ccco1	none
Cc1cc(C(=O)CSc2n[nH]c(-c3ccccc3F)n2)c(C)n1Cc1cccs1	CYP2C9 inhib 92, CYP2C19 inh 63
O=C(CSc1nnc(-c2ccco2)n1Cc1ccco1)NCc1cccs1	CYP2C9 inhib 57.0, CYP2C19 inh 51.1
CC(NC(=O)c1ccc(CS(=O)(=O)c2ccc(Cl)cc2)o1)c1ccc2c(c1)OCCO2 (stereo unspecified)	CYP2C9 inhib 73.7
O=C(Nc1ccc(S(=O)(=O)NCCc2ccccc2)cc1)c1ccco1	CYP2C9 inhib 95, CYP2C19 inh 59
CSc1ccccc1C(=O)NCCc1ccc(S(=O)(=O)N2CCCCC2)cc1	none
COC(=O)c1ccc(NC(=O)CS(=O)(=O)Cc2ccccc2)cc1	none
CC(NC(=O)COC(=O)CCNC(=O)c1ccco1)C12CC3CC(CC(C3)C1)C2 (stereo unspecified)	CYP2C9 inhib 55.6, CYP2C19 inh 51.2
COCc1cc(C)nc(SCC(=O)N2CCC(C)CC2)c1C#N	none
Cn1c(=O)[nH]c(=O)c2c1nc(Br)n2Cc1ccccc1Cl	none
COc1ccccc1-c1cc(-c2ccc(C)cc2)nc(SCc2nnc(-c3ccccc3)o2)c1C#N	CYP2C9 inhib 69.1
Cc1nc2cc(CC(=O)O)ccc2o1	none
N#Cc1nc(Cc2ccccc2)oc1N1CCC(Cc2ccccc2)CC1	Cav3 T inh -5.2
O=C(O)CC1SC(=Nc2cccc(C(F)(F)F)c2)NC1=O (stereo unspecified)	none
O=C(COc1ccccc1)Nc1ccc(-c2nnc(-c3ccco3)o2)cc1	none
CCOc1ccccc1NC(=O)CSc1nnc2c(CC)c(C)nc(N)n12	none
COc1ccc(C2C(=O)c3ccccc3C2=O)cc1	none (no result: CYP2C9 act, CYP2C9 inhib, CYP2C19 inh, CYP2C19 act)
COC(=O)C1C(=O)C2=C(CC1C)NC(C)=C(C(=O)OC(C)C)C2c1ccc(C)o1 (stereo unspecified)	CYP2C9 inhib 59
CS(=O)(=O)N1c2ccccc2[C@]2(Br)C[C@H]3C(=O)N[C@@H](Cc4ccccc4)C(=O)N3[C@H]12	none (no result: CYP2C9 act, CYP2C9 inhib, CYP2C19 inh, CYP2C19 act)
Cc1ccc(NC(=O)N/C=C/c2ccco2)c(C)c1	CYP2C9 inhib 61, CYP2C19 inh 76 (no result: Cav3 T inh)
Cc1ccn2c(C(=O)N/N=C\c3cccs3)c(C)nc2c1	CYP2C9 inhib 52
Cc1ccc2nc(N3CCN(C=O)CC3)nc(-c3ccccc3)c2c1	none (no result: CYP2C9 act, CYP2C9 inhib, CYP2C19 inh, CYP2C19 act)
CC(=O)C1=C(C)Nc2cc(C(F)(F)F)ccc2S1	CYP2C19 inh 60.0
CCCCOC(=O)Cn1c(=O)n(CC(=O)OCCCC)c2ccccc21	Cav3 T inh -6.4, CYP2C9 inhib 50
CCCc1cc(C(=O)Cc2ccc(C(=O)OCC)o2)c(O)cc1O	Cav3 T inh -4.13, CYP2C9 inhib 91.3, CYP2C19 inh 93.3
O=C(CN1CCCN(S(=O)(=O)c2ccc(Br)cc2)CC1)Nc1ccc2cn[nH]c2c1	none (no result: CYP2C9 act, CYP2C9 inhib, CYP2C19 inh, CYP2C19 act)
CCOC(=O)N1CCC(N2CC34C=CC(O3)C(C(=O)O)C4C2=O)CC1 (stereo unspecified)	none
CCOC(=O)c1cnc2ccc(C)cc2c1Sc1ccccc1C(=O)OC	none (no result: Cav3 T inh)
Cc1cc(NC(=O)CSc2nc3ccc(Cl)cc3[nH]2)no1	CYP2C9 inhib 62
COc1ccc(CNC2CC(=O)N(C)C2=O)cc1 (stereo unspecified)	none
COc1ccc(C(=O)OCC(=O)Nc2ccc(F)c(F)c2)cc1OC	CYP2C19 inh 58
CCCCC(CC)CN1C(=O)/C(=C/c2ccncc2)SC1=S (stereo unspecified)	CYP2C9 inhib 70, CYP2C19 inh 62
COc1cc(C(=O)OC(C)CN2CCOCC2)cc(OC)c1OC (stereo unspecified)	none
O=C(C(Cc1ccc(Cl)cc1)NS(=O)(=O)c1ccccc1)N1CC[C@@]2(O)CCCC[C@H]2C1 (stereo partly specified)	CYP2C9 inhib 88, CYP2C19 inh 70
COC(=O)C1=C(C)N(CCc2cc(OC)c(OC)c(OC)c2)C(=O)N[C@H]1c1ccccc1	none (no result: CYP2C9 act, CYP2C9 inhib, CYP2C19 inh, CYP2C19 act)
COc1ccc(C(=O)Nc2ccncc2)cc1OC	CYP2C19 inh 57
Cc1ccc(NC(=O)OCCN2CCN(Cc3ccccc3)CCC2=O)cc1	none (no result: CYP2C9 act, CYP2C9 inhib, CYP2C19 inh, CYP2C19 act)
O=C(CSc1nnnn1-c1cccc2c1CCCC2)N1CCCCC1	none (no result: CYP2C9 act, CYP2C9 inhib, CYP2C19 inh, CYP2C19 act)
CCOC(=O)C1=C(C)NC(=O)NC1C (stereo unspecified)	none
Cc1cccc(N(C(=O)Cn2nnc3ccccc32)C(C(=O)NCc2ccco2)c2ccncc2)c1 (stereo unspecified)	none
CCOc1ccccc1N(C(=O)Cn1nnnc1-c1ccc(C)o1)C(CC)C(=O)NC(C)(C)C (stereo unspecified)	none (no result: CYP2C9 act, CYP2C9 inhib, CYP2C19 inh, CYP2C19 act)
O=C(NNc1ccc([N+](=O)[O-])cc1)C12CC3CC(CC(C3)C1)C2	none
Cc1ccc(-n2c(SCc3ccc(C#N)cc3)nnc2-c2ccccn2)cc1	CYP2C9 inhib 51, CYP2C19 inh 50
COCCn1c(C)cc(C(=O)CSc2ccc(NC(C)=O)cc2)c1C	CYP2C19 inh 93
C=CCn1c(C)cc(C(=O)CSc2nnc(-c3cccc(S(=O)(=O)N(CC)CC)c3)o2)c1C	CYP2C9 inhib 89.3, CYP2C19 inh 86.8
CC(C)NC(=O)c1onc(CSc2ccc(F)c(F)c2)c1C(=O)NC(C)C	none (no result: CYP2C9 act, CYP2C9 inhib, CYP2C19 inh, CYP2C19 act)
CN1C(C(=O)NCc2ccc(OC(F)(F)F)cc2)CC2Cn3c(nc4cc(Cl)c(Cl)cc43)C21 (stereo unspecified)	none (no result: CYP2C9 act, CYP2C9 inhib, CYP2C19 inh, CYP2C19 act)
O=C(NC1CCCC1)C(c1cccs1)N(CC1CCCO1)C(=O)Cc1cccs1 (stereo unspecified)	none (no result: Cav3 T inh)
CCOC(=O)C1CCN(c2c(NCc3ccc(C(=O)NCCC(C)C)cc3)c(=O)c2=O)CC1	CYP2C9 inhib 59
COc1ccccc1CNc1n[nH]c(NCc2ccccc2OC)n1	none
CCN(CC)S(=O)(=O)c1ccc2oc(SCc3ccc(F)cc3)nc2c1	CYP2C9 inhib 69
CC(CCc1ccccc1)NC(=O)c1ccco1 (stereo unspecified)	none (no result: CYP2C9 act, CYP2C9 inhib, CYP2C19 inh, CYP2C19 act)
O=C1c2ccccc2NC(c2ccccc2)N1Cc1ccco1 (stereo unspecified)	CYP2C9 inhib 60 (no result: Cav3 T inh)

From PubChem BioAssay
